Here are results for five compounds from PubChem BioAssay.

Inconclusive results are not listed. Activity calls are given as the source filed them.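 Rule for the calls, unless noted: active = inhibition above the screen-wide mean plus 3 SD, about 51%; inactive = the rest.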

Assay [1] in a line: rapamycin-like changes in RPL19A-GFP expression – cell-based, S. cerevisiae, multiplex flow cytometry, primary screen (AID 1862; in the data active = percent of DMSO control GFP below about 86%;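 note: lower values mimic rapamycin by blocking the RPL19A rise seen in DMSO cells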). As to conditions: S. cerevisiae RPL19A-GFP strain, flow cytometry fluorescence, 3 h; at 10 µM; stronger effect = lower value. A general note: In flow cytometry, cells or beads pass a laser one at a time.
Assay [2] in a line: TOR pathway GLN3 branch reporter MEP2-GFP changes – S. cerevisiae, multiplex flow cytometry, primary screen (AID 1867;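 active = GFP response, as percent of the DMSO control, above the screen-wide mean plus 3 SD, about 139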;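 note: median GFP channel fluorescence of barcode-gated MEP2-GFP cells measured by flow cytometry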). As to conditions: S. cerevisiae MEP2-GFP strain, 3 h, at 10 µM, stronger effect = higher value, 100% means same as DMSO wells.
A short description of assay [3]: TOR pathway RTG branch CIT2 reporter changes – S. cerevisiae, GFP fusion, multiplex flow cytometry, primary screen (AID 1870;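 active = percent response above a set limit, the screen-wide mean plus 3 SD, cut at about 130% in these data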;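 note: barcoded CIT2-GFP strain pooled with four other GFP strains with rapamycin as positive control; median GFP fluorescence per well over plate mean of DMSO wells so 100% = DMSO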). The conditions noted are these: S. cerevisiae CIT2-GFP expression, 3 h, at 10 µM, stronger effect = higher value.
The nature of assay [4]: TOR pathway LAP4-GFP level changes – S. cerevisiae, multiplex flow cytometry, primary screen (AID 1873;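 active = GFP signal, as percent of the solvent control, above the screen mean plus 3 SD, about 149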). As to conditions: S. cerevisiae LAP4-GFP expression, 3 h, at 10 µM, stronger effect = higher value.
Assay [5] can be described thus: yeast AGP1-GFP level changes, GLN3 branch – cell-based, multiplex flow cytometry, S. cerevisiae, primary screen (AID 1887;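 active = GFP signal above the screen-wide mean plus 3 SD, that is over about 124.5% of the solvent control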;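 note: AGP1-GFP fusion strain of S. cerevisiae within a five-strain barcoded multiplex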). The conditions noted are these: 3 h, at 10 µM, stronger effect = higher value.
Assay [6] in a line: reduced mouse 2C T cell binding to pMHC/ICAM-1 vesicles – MLPCN validation set, flow cytometry, LFA-1/ICAM-1 modulator project, pilot screen (AID 2523;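 active = response below a set limit, under 55% cells CD8-positive and vesicle-bound, and CD8 cells' 90th-percentile brightness under 279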;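 for vesicle binding response: mean PE anti-B7-1 fluorescence of CD8+ cells relative to row control; 100% = QL9-loaded vesicles with DMSO vehicle in the same plate row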). As to conditions: 2C mouse CD8+ T cells, at 7 µM, stronger effect = lower value; double positive events: measured here: CD8+/vesicle+ event percentage.
Assay [7] addresses Integrin beta-1 (Homo sapiens) + Integrin alpha-4 (Homo sapiens) (UniProt P13612+P05556). In words: alpha4beta1 integrin LIBS antibody binding reduction – U937 cells, HUTS-21 mAb, flow cytometry, validation set, VLA-4 allosteric modulator project, pilot screen (AID 2674;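 active = inhibition above 50%, about 3 SD of the validation set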;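 note: antibody binding induced by the VLA-4 ligand LDV present at three times its Kd; 0% = LDV ligand with antibody and no compound and 100% = antibody without LDV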). As to conditions: HUTS-21 LIBS mAb binding, at 6.7 µM, stronger effect = higher value, binding induced by LDV ligand.
A short description of assay [8]: calorie-restriction mimetic ROS inhibitors, yeast – validation compound set, pilot screen (AID 2706;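 active = superoxide response below 65% of plate, a cut near 3 SD across the whole screen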;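 note: yeast exposed to compound for one week at 30 degrees C before staining; 100% = mean of all compound wells on the same plate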). The conditions noted are these: S. cerevisiae aging, superoxide DHE fluorescence; at 10 µM; stronger effect = lower value.
Assay [9] addresses Beta-adrenergic receptor kinase 1 (Homo sapiens) (UniProt P25098). As to the kind of experiment: GRK2 binders displacing RNA aptamer, biochemical, validation, human GRK2, bead flow cytometry (AID 488806;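 active = aptamer binding inhibition above 30%, about 3 SD of noise from non-fluorescent compounds; inactive = inhibition at or below 30%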). The conditions noted are these: bead-bound GRK2, FAM-aptamer displacement, at 10 µM, stronger effect = higher value.
The target of assay [10] is Beta-2 adrenergic receptor (Homo sapiens) (UniProt P07550). In words: agonist-induced loss of surface beta2AR – cell-based, FAP fluorogen, flow cytometry, validation set, pilot screen (AID 504459;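 active = percent response above 42, roughly 3 SD of non-fluorescent test compounds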;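 note: agonist-driven loss of surface beta2AR via internalization measured by FAP dye flow cytometry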). The conditions noted are these: Am2.2-beta2AR cells, at 10 µM, stronger effect = higher value.
Sequence of Beta-2 adrenergic receptor (Homo sapiens) (P07550 whole entry, looked up): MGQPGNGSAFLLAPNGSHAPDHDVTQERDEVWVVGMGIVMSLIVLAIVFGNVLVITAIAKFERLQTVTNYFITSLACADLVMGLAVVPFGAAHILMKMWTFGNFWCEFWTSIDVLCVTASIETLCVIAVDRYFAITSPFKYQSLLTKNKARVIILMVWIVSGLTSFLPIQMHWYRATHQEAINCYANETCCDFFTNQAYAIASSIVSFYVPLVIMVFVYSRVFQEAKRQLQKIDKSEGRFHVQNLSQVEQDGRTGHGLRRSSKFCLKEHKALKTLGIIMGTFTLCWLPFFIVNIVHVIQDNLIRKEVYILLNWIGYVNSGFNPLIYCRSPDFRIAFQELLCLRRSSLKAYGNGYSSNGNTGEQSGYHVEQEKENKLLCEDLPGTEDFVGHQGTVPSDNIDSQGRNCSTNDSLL
The target in assay [11] is AP-2 complex subunit beta (Homo sapiens) (UniProt P63010). In words: beta-arrestin/AP2 interaction blockers – biochemical, validation set, GST-AP2 beads, flow cytometry, pilot screen (AID 504541;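 active = inhibition above 54%, about 3 SD of non-fluorescent compounds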;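 note: AP2 carries R879A mutation and is captured from E. coli lysate; bead-bound FITC arrestin peptide fluorescence measuring arrestin peptide binding to AP2; 0% = DMSO wells and 100% = excess unlabeled arrestin peptide control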). As to conditions: FITC arrestin peptide, at 10 µM, stronger effect = higher value, AP2 beta2 appendage fragment, R879A mutant.
Sequence of AP-2 complex subunit beta (Homo sapiens) (P63010 whole entry, looked up, the tested form may be a part, one chain of several): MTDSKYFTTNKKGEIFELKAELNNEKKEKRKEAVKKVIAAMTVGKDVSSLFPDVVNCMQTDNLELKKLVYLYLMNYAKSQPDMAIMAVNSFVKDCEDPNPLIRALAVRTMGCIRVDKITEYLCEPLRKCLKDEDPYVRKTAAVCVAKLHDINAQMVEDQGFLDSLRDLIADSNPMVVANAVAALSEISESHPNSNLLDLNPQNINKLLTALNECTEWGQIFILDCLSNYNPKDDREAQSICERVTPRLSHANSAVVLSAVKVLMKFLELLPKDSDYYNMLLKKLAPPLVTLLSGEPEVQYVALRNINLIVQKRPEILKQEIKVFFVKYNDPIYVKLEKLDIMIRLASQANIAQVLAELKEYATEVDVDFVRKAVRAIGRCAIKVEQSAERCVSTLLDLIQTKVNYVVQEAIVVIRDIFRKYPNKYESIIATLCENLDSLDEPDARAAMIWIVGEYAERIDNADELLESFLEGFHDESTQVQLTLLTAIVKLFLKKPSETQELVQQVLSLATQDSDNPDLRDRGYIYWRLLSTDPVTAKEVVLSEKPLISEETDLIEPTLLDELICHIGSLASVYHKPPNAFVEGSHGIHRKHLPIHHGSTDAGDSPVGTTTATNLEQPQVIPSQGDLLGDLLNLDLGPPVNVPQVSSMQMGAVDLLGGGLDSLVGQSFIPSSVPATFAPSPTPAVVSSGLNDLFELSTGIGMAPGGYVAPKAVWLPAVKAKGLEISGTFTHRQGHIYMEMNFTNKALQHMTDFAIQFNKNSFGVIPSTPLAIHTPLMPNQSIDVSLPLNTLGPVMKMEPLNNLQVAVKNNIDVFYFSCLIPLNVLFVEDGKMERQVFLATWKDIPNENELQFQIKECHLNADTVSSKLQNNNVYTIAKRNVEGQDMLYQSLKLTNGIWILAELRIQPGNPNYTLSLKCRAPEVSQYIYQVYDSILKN
Assay [12] is described as follows: cytosolic pH regulators acting via V-ATPase – S. cerevisiae, pHLuorin, HTS validation (AID 504600; in the data active = response above about 15%;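 note: plate controls were DMSO for no effect and reference compound for full effect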). As to conditions: V-ATPase proton transport, at 10 µM, stronger effect = higher value.
For assay [13], the system named is anti-desmoglein-3 scFv antibody binding to human DSG3. As to the kind of experiment: blockers of pathogenic pemphigus antibody–desmoglein-3 binding – biochemical, validation compound set, bead-based, flow cytometry, pilot screen (AID 588368;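 active = binding below the plate cutoff, the plate median minus 3 SD, with a reading above zero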;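 note: signal is the median channel fluorescence of bead-bound GFP antibody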). The conditions noted are these: Protein G beads, DSG3-Fc, scFv-GFP binding, at 10 µM, stronger effect = lower value.
Assay [14] is described as follows: Nile Red efflux blockade in pump-expressing yeast – validation compound set, multiplex, phenotypic, pilot screen (AID 588506;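 active = efflux inhibition above 0.42, the validation set average plus 4 SD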;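 note: Nile Red retained in cells so higher fluorescence means more efflux inhibition; 0 = negative control wells and 1 = enniatin B 25 µM full block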). The conditions noted are these: S. cerevisiae pump-expressing triplex, Nile Red efflux flow cytometry; at 10 µM; stronger effect = higher value; the pumps come from Candida albicans.
The target of assay [15] is ATP-binding cassette sub-family B member 6 (Homo sapiens) (UniProt Q9NP58). In words: blockers of ABCB6-driven porphyrin uptake – K562-ABCB6 cells, flow cytometry, validation set, pilot screen (AID 588550).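 Note: 0% = DMSO wells and 100% = benzethonium chloride 70 µM positive control.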 The conditions noted are these: K562-ABCB6 porphyrin accumulation, 1 h, at 10 µM, stronger effect = higher value.
Sequence of ATP-binding cassette sub-family B member 6 (Homo sapiens) (Q9NP58 whole entry, looked up): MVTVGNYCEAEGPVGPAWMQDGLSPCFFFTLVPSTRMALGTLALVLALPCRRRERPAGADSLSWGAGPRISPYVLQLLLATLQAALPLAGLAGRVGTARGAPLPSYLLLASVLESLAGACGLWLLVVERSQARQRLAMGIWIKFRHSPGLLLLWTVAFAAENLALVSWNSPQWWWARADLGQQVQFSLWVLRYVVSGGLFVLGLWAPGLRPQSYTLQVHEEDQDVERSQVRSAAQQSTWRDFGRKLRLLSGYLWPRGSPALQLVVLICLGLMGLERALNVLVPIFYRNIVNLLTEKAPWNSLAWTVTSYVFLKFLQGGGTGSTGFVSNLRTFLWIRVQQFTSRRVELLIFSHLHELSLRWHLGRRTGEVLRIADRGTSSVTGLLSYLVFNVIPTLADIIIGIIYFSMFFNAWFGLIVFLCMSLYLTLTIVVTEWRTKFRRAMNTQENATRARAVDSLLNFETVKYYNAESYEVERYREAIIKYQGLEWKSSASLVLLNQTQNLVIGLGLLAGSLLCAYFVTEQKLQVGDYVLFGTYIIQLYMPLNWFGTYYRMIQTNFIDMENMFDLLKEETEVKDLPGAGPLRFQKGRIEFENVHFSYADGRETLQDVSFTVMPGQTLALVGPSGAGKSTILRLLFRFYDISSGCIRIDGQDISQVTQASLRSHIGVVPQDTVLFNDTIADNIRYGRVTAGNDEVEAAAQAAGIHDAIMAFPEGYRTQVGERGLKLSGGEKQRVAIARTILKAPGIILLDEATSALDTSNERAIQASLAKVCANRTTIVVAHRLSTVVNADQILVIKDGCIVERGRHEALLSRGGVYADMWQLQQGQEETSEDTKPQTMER
Assay [16] is described as follows: AML differentiation inducers, ER-HoxA9 marrow cells – cell-based, GFP/MAC1 double positive, flow cytometry, validation set, primary screen (AID 588685;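 active = differentiation response of at least 50%, scaled between solvent and reference control, from cells with both markers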;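 note: compound exposure lasts four days before antibody staining and flow analysis; 0% = DMSO wells and 100% = 5 µM fulvestrant positive control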). As to conditions: stronger effect = higher value, normalized: vehicle 0, fulvestrant 100.

Sequence of Beta-adrenergic receptor kinase 1 (Homo sapiens) (P25098 whole entry, looked up): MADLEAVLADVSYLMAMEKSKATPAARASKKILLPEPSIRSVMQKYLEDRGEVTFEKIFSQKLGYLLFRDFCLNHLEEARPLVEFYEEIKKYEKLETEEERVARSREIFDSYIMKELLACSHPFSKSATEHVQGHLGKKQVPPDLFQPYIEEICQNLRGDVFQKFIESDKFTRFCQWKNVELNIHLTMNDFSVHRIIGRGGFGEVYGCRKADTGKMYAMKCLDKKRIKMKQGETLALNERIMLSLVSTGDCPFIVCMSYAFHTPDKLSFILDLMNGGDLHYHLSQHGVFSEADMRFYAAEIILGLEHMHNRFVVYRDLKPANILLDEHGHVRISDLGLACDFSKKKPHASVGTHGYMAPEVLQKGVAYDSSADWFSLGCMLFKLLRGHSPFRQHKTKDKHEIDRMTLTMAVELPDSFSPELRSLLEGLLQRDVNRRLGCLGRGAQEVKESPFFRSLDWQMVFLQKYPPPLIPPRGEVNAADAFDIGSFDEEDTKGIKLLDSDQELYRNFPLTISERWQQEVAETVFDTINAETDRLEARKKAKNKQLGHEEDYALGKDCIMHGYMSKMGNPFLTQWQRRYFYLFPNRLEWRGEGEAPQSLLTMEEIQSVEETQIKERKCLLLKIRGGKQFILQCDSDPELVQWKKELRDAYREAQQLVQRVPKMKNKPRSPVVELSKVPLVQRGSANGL
Sequence of Integrin beta-1 (Homo sapiens) + Integrin alpha-4 (Homo sapiens) (P05556 whole entry, looked up): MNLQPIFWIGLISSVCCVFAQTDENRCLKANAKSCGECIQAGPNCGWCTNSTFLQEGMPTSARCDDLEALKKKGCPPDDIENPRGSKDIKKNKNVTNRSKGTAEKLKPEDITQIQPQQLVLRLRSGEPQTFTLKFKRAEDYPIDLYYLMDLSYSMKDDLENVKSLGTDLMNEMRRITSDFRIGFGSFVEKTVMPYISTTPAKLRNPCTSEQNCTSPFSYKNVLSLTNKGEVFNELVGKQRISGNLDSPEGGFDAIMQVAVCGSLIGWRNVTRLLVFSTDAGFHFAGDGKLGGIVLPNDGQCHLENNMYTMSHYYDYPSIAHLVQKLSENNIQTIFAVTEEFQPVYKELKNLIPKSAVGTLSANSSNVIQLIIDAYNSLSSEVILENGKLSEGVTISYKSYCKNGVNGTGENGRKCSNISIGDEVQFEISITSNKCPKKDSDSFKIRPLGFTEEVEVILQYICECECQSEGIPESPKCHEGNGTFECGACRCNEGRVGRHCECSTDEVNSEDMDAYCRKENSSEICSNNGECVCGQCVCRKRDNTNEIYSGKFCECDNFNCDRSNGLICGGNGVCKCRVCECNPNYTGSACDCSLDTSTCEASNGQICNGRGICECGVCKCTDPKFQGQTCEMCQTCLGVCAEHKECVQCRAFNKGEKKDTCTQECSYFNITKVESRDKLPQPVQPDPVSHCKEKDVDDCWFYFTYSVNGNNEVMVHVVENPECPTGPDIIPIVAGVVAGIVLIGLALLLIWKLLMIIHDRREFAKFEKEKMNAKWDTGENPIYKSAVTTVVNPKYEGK
Sequence of Integrin beta-1 (Homo sapiens) + Integrin alpha-4 (Homo sapiens) (P13612 whole entry, looked up): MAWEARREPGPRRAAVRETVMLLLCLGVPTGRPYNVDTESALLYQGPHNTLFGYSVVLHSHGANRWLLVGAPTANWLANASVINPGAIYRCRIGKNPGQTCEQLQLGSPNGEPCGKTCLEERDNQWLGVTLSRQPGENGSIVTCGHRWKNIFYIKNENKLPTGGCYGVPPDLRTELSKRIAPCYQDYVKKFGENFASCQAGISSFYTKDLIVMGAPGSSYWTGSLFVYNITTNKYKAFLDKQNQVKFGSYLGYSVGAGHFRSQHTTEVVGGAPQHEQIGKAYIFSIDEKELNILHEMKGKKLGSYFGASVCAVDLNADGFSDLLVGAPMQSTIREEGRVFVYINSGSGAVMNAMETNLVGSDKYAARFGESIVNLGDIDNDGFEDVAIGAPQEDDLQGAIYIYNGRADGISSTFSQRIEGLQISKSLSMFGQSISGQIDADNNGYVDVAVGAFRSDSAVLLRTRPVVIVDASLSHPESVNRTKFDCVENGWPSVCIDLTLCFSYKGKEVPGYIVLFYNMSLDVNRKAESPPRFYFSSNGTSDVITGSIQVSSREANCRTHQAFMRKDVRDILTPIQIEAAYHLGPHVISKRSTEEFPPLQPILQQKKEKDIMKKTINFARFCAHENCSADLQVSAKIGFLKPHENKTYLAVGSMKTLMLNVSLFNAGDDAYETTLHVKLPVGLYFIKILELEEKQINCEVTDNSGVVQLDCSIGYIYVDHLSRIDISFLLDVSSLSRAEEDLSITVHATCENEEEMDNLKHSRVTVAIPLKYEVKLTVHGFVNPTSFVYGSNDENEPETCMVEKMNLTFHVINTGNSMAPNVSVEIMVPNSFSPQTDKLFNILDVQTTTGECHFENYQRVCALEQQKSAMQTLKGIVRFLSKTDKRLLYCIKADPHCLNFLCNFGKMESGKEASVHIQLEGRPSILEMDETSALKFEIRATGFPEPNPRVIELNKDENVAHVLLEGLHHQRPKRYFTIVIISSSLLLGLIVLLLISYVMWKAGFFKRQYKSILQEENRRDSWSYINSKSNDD

One may read the inhibition as the change of the read-out against control, counted positive when it falls. For `CC(=O)[C@H]1[C@H](C#N)C[C@H]2[C@@H]3CC=C4C[C@@H](O)CC[C@]4(C)[C@H]3CC[C@@]21C`, in assay [1], the percent of DMSO control GFP was 92% (inactive). The figures for the GFP response vs DMSO in [2] and in assay [4] were 125% (inactive) and 85.8% (inactive), respectively. The percent response of DMSO control in assay [3] is 104% (inactive). Further, the GFP response, % of DMSO in assay [5] was 88% (inactive). In [6], this compound showed a double positive events of 62.5%. In addition, the vesicle binding response in assay [6] was 112% (inactive). The inhibition in assay [7] is 19.1% (inactive); in assay [11], -10% (inactive); in assay [15], 6% (inactive). The superoxide response (% of plate) in [8] was 104% (inactive). Besides, in [9], the aptamer binding inhibition was 11% (inactive). The response in [10] was 2.41% (inactive); in assay [12], 0% (inactive). The binding (% of control) in assay [13] is 103% (inactive). The efflux inhibition (fraction of control) in assay [14] was -0.28 (inactive). Further, the differentiation response in [16] was -3.28% (inactive).

On to `O=C(OCCNC(=O)c1ccc2ccccc2n1)c1ccc(F)cc1`, for which the percent of DMSO control GFP in [1] is 103% (inactive). Besides, the GFP response vs DMSO in [2] was 110% (inactive); in assay [4], 87.4% (inactive). Moreover, the percent response of DMSO control in [3] is 97.8% (inactive). For the same compound, the GFP response, % of DMSO in assay [5] was 88.9% (inactive). The compound also had a double positive events in [6] of 58.4%. Moreover, the vesicle binding response in assay [6] is 241% (inactive). Also, the inhibition in assay [7] was 2.66% (inactive); in [11], 2.3% (inactive); in assay [15], 0% (inactive). In addition, the superoxide response (% of plate) in assay [8] is 114% (inactive). In addition, in [9], the aptamer binding inhibition is 0% (inactive). Moreover, the figures for the response in assay [10] and in assay [12] were 4.51% (inactive) and 1.13% (inactive), respectively. For the same compound, the binding (% of control) in assay [13] is 99.2% (inactive). In addition, in [14], the efflux inhibition (fraction of control) is -0.04 (inactive). In [16], the differentiation response is 8.06% (inactive).

On to `Cc1ccc(C(=O)Nc2ccc(O)cc2C(=O)O)cc1C`, for which the percent of DMSO control GFP in assay [1] was 105% (inactive). The GFP response vs DMSO was 99.6% (inactive) in assay [2] and 75.2% (inactive) in assay [4]. Moreover, the percent response of DMSO control in assay [3] was 102% (inactive). In addition, the GFP response, % of DMSO in [5] was 86.8% (inactive). Besides, the double positive events in assay [6] was 58.8%. Moreover, in assay [6], the vesicle binding response is 274% (inactive). The inhibition is 9.13% (inactive) in assay [7], -1.05% (inactive) in [11] and -4% (inactive) in assay [15]. The superoxide response (% of plate) in [8] is 103% (inactive). The aptamer binding inhibition in assay [9] is 3% (inactive). Besides, the response in assay [10] was 51.5% (active); in assay [12], 1.04% (inactive). The binding (% of control) in assay [13] is 106% (inactive). For the same compound, the efflux inhibition (fraction of control) in assay [14] is 0.05 (inactive). In addition, the differentiation response in assay [16] was 5.6% (inactive).

On to `Cc1ncc(CN2CCC(CO)(CCc3ccccc3)CC2)s1`, for which the percent of DMSO control GFP in assay [1] was 101% (inactive). Besides, the GFP response vs DMSO in assay [2] is 111% (inactive); in assay [4], 102% (inactive). For the same compound, the percent response of DMSO control in assay [3] is 104% (inactive). Further, the GFP response, % of DMSO in assay [5] was 110% (inactive). Further, in [6], the double positive events is 62.3%. Besides, the vesicle binding response in assay [6] is 98.1% (inactive). The inhibition in assay [7] was 6.95% (inactive); in assay [11], -1.19% (inactive); in [15] it was 6% (inactive). Also, in assay [8], the superoxide response (% of plate) was 97.2% (inactive). In addition, the aptamer binding inhibition in [9] is 2% (inactive). In addition, the response is -0.43% (inactive) in [10] and 0.58% (inactive) in assay [12]. In addition, in [13], the binding (% of control) was 107% (inactive). For the same compound, the efflux inhibition (fraction of control) in assay [14] was -0.07 (inactive). Further, in assay [16], the differentiation response was -1.65% (inactive).

As to `CC(C)[C@H](NC(=O)[C@@H]1CSCN1C(=O)OC(C)(C)C)C(=O)NCC1CCC(C(=O)O)CC1` (stereo not given in full), the percent of DMSO control GFP in assay [1] is 99.7% (inactive). Moreover, the GFP response vs DMSO was 97.4% (inactive) in [2] and 84.6% (inactive) in [4]. Also, the percent response of DMSO control in [3] is 104% (inactive). Besides, the GFP response, % of DMSO in assay [5] is 96.3% (inactive). In addition, the double positive events in assay [6] was found to be 64.5%. Moreover, the vesicle binding response in [6] is 283% (inactive). The results for the inhibition in [7], in [11] and in [15] were -4.52% (inactive), -2.51% (inactive) and 109% (active), respectively. The superoxide response (% of plate) in [8] was 82.1% (inactive). For the same compound, the aptamer binding inhibition in assay [9] is 4% (inactive). Also, the response is -5.23% (inactive) in assay [10] and 3.84% (inactive) in assay [12]. The binding (% of control) in assay [13] was 98.9% (inactive). In addition, in [14], the efflux inhibition (fraction of control) was 0.01 (inactive). Further, the differentiation response in [16] is 0.8% (inactive).
